Reference: PubChem BioAssay AID1159580 (chemical genetic matrix, 2015)
Hit rate of the full screen: of about 5,500 compounds, about 2,000 (36%) were called active. Inconclusive results (about 18%) are left out. Rule as the data show it: active = normalized growth mostly below about 0.91 (no sharp cut-off); inconclusive = no clear call, values can overlap the other calls; inactive = mostly above about 0.92. Some of the results follow.

Experiment: chemical genetic growth profiling, strain panel (AID 1159580);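 also: tested at 20 µM; growth read once vehicle control cultures reached saturation at 30 °C; 1 = growth at the plate median or of vehicle wells; lower values mean less growth of the strain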
Conditions: growth OD

Measured: normalized growth

CCCN(CCC)S(=O)(=O)c1ccc(C(=O)O)cc1
inactive: S. cerevisiae deletion strains, locus YJR075W, strain HOC1, hits give low values 1 | S. cerevisiae deletion strains, locus YKL009W, strain mrt4, hits give low values 0.998 | S. cerevisiae deletion strains, locus YKL068W, hits give low values 0.998 | S. cerevisiae deletion strains, locus YKL085W, strain MDH1 (second series), hits give low values 1 | S. cerevisiae deletion strains, locus YKL085W, strain MDH1, hits give low values 1 | S. cerevisiae deletion strains, locus YKL160W, strain elf1, hits give low values 0.971 | S. cerevisiae deletion strains, locus YKL190W, strain CNB1, hits give low values 0.983 | S. cerevisiae deletion strains, locus YKR001C, strain vps1, hits give low values 1.02 | S. cerevisiae deletion strains, locus YKR026C, strain gcn3, hits give low values 0.988 | S. cerevisiae deletion strains, locus YKR091W, strain srl3, hits give low values 0.993 | S. cerevisiae deletion strains, locus YLL001W, strain dnm1, hits give low values 0.952 | S. cerevisiae deletion strains, locus YLL026W, hits give low values 0.984 | S. cerevisiae deletion strains, locus YLL041C, strain sdh2, hits give low values 0.992 | S. cerevisiae deletion strains, locus YLR027C, strain aat2, hits give low values 0.973 | S. cerevisiae deletion strains, locus YLR039C, strain RIC1, hits give low values 1.02 | S. cerevisiae deletion strains, locus YLR058C, strain SHM2, hits give low values 1 | S. cerevisiae deletion strains, locus YLR102C, strain apc9, hits give low values 1 | S. cerevisiae deletion strains, locus YLR113W, strain HOG1, hits give low values 0.976 | S. cerevisiae deletion strains, locus YLR221C, strain rsa3, hits give low values 0.995 | S. cerevisiae deletion strains, locus YLR258W, strain gsy2, hits give low values 0.992 | S. cerevisiae deletion strains, locus YLR262C, strain YPT6 (second series), hits give low values 0.971 | S. cerevisiae deletion strains, locus YLR262C, strain YPT6, hits give low values 1.01 | S. cerevisiae deletion strains, locus YLR268W, strain sec22, hits give low values 1.03 | S. cerevisiae deletion strains, locus YLR320W, strain mms22, hits give low values 0.99 | S. cerevisiae deletion strains, locus YLR330W, strain CHS5, hits give low values 0.994 | S. cerevisiae deletion strains, locus YLR342W, strain FKS1 (second series), hits give low values 0.984 | S. cerevisiae deletion strains, locus YLR342W, strain FKS1, hits give low values 0.961 | S. cerevisiae deletion strains, locus YLR357W, strain rsc2, hits give low values 0.951 | S. cerevisiae deletion strains, locus YLR370C, strain arc18, hits give low values 0.974 | S. cerevisiae deletion strains, locus YLR371W, strain rom2, hits give low values 1.01 | S. cerevisiae deletion strains, locus YLR384C, strain iki3, hits give low values 0.983 | S. cerevisiae deletion strains, locus YLR418C, strain cdc73, hits give low values 1.03 | S. cerevisiae deletion strains, locus YML016C, strain PPZ1, hits give low values 1 | S. cerevisiae deletion strains, locus YML032C, strain rad52, hits give low values 1.02 | S. cerevisiae deletion strains, locus YML120C, strain ndi1, hits give low values 0.993 | S. cerevisiae deletion strains, locus YML124C, strain tub3, hits give low values 1.01 | S. cerevisiae deletion strains, locus YMR058W, strain fet3, hits give low values 0.991 | S. cerevisiae deletion strains, locus YMR078C, strain ctf18, hits give low values 1.03 | S. cerevisiae deletion strains, locus YMR125W, strain sto1, hits give low values 0.983 | S. cerevisiae deletion strains, locus YMR129W, hits give low values 0.991 | S. cerevisiae deletion strains, locus YMR205C, strain PFK2, hits give low values 0.984 | S. cerevisiae deletion strains, locus YMR223W, strain ubp8, hits give low values 0.992 | S. cerevisiae deletion strains, locus YMR231W, strain pep5, hits give low values 0.986 | S. cerevisiae deletion strains, locus YMR263W, strain SAP30, hits give low values 1 | S. cerevisiae deletion strains, locus YMR307W, strain GAS1, hits give low values 1 | S. cerevisiae deletion strains, locus YNL067W, strain RPL9B, hits give low values 1.01 | S. cerevisiae deletion strains, locus YNL071W, strain lat1, hits give low values 0.999 | S. cerevisiae deletion strains, locus YNL128W, strain TEP1, hits give low values 1.01 | S. cerevisiae deletion strains, locus YNL153C, strain GIM3, hits give low values 1.01 | S. cerevisiae deletion strains, locus YNL183C, strain NPR1, hits give low values 0.97 | S. cerevisiae deletion strains, locus YNL209W, strain ssb2, hits give low values 1.01 | S. cerevisiae deletion strains, locus YNL233W, strain BNI4, hits give low values 0.999 | S. cerevisiae deletion strains, locus YNL248C, strain rpa49, hits give low values 0.989 | S. cerevisiae deletion strains, locus YNL250W, strain rad50, hits give low values 1.01 | S. cerevisiae deletion strains, locus YNL271C, strain bni1, hits give low values 1.01 | S. cerevisiae deletion strains, locus YNL298W, strain CLA4, hits give low values 1.01 | S. cerevisiae deletion strains, locus YNL307C, strain MCK1, hits give low values 1.01 | S. cerevisiae deletion strains, locus YNL322C, strain KRE1 (second series), hits give low values 0.99 | S. cerevisiae deletion strains, locus YNL322C, strain KRE1, hits give low values 0.997 | S. cerevisiae deletion strains, locus YNR049C, strain mso1, hits give low values 0.984 | S. cerevisiae deletion strains, locus YNR052C, strain pop2, hits give low values 1.02 | S. cerevisiae deletion strains, locus YOL006C, strain TOP1, hits give low values 1.05 | S. cerevisiae deletion strains, locus YOL012C, strain htz1 0.687 | S. cerevisiae deletion strains, locus YOL147C, strain pex11, hits give low values 1 | S. cerevisiae deletion strains, locus YOR001W, strain rrp6, hits give low values 0.98 | S. cerevisiae deletion strains, locus YOR061W, strain CKA2, hits give low values 1 | S. cerevisiae deletion strains, locus YOR069W, strain VPS5, hits give low values 0.995 | S. cerevisiae deletion strains, locus YOR070C, strain gyp1, hits give low values 1 | S. cerevisiae deletion strains, locus YOR080W, strain dia2, hits give low values 0.982 | S. cerevisiae deletion strains, locus YOR083W, strain WHI5, hits give low values 0.953 | S. cerevisiae deletion strains, locus YOR106W, strain vam3, hits give low values 0.971 | S. cerevisiae deletion strains, locus YOR136W, strain idh2, hits give low values 1.02 | S. cerevisiae deletion strains, locus YOR144C, strain elg1, hits give low values 1.01 | S. cerevisiae deletion strains, locus YOR184W, strain ser1, hits give low values 1.04 | S. cerevisiae deletion strains, locus YOR231W, strain MKK1, hits give low values 0.976 | S. cerevisiae deletion strains, locus YOR265W, strain rbl2, hits give low values 0.992 | S. cerevisiae deletion strains, locus YOR270C, strain vph1, hits give low values 1 | S. cerevisiae deletion strains, locus YOR290C, strain snf2, hits give low values 1.01 | S. cerevisiae deletion strains, locus YOR316C, strain cot1, hits give low values 1.01 | S. cerevisiae deletion strains, locus YPL051W, strain arl3, hits give low values 0.984 | S. cerevisiae deletion strains, locus YPL055C, strain LGE1, hits give low values 0.976 | S. cerevisiae deletion strains, locus YPL078C, strain atp4, hits give low values 0.953 | S. cerevisiae deletion strains, locus YPL106C, strain sse1, hits give low values 1.01 | S. cerevisiae deletion strains, locus YPL240C, strain hsp82, hits give low values 0.977 | S. cerevisiae deletion strains, locus YPL241C, strain CIN2, hits give low values 0.991 | S. cerevisiae deletion strains, locus YPL256C, strain CLN2, hits give low values 1.04 | S. cerevisiae deletion strains, locus YPR119W, strain clb2, hits give low values 1.01 | S. cerevisiae deletion strains, locus YPR141C, strain kar3, hits give low values 1 | S. cerevisiae deletion strains, locus YPR163C, strain tif3, hits give low values 1.01 | S. cerevisiae deletion strains, locus YPR167C, strain met16, hits give low values 1.01 | S. cerevisiae deletion strains, strain wtn01, hits give low values 1.01 | S. cerevisiae strains, strain wild type, hits give low values 0.99
